PubChem BioAssay (EPA / NIEHS)
Inconclusive results are not listed. Activity calls are given as the source filed them. Rule for the calls: active = hit-call score of the fitted dose curve at least 0.9, where 1 is the maximum; inconclusive = response in the unintended direction; inactive = score below 0.9.

Target: human Dopamine Transporter (DAT), SLC6A3 (gene 6531) (UniProt Q01959)
Experiment: NVS_TR_hDAT: NovaScreen (NVS) Transporter Assay for human Dopamine Transporter (DAT) (AID 2283374);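 note: activity means loss of bound radioligand signal relative to DMSO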
Method: NVS_TR_hDAT is a biochemical, single-readout assay that uses extracted gene-proteins in a cell-free assay. Measurements were taken 1 hour after chemical dosing in a 96-well plate.NVS_TR_hDAT is one of one assay component(s) measured or calculated from the NVS_TR_hDAT assay. It is designed to make measurements of radioligand binding, a form of binding reporter, as detected with scintillation counting signals by Filter-based radiodetection technology.Data from the assay component NVS_TR_hDAT was analyzed into 1 assay endpoint. This assay endpoint, NVS_TR_hDAT, was analyzed in the positive analysis fitting direction relative to DMSO as the negative control and baseline of activity. Using a type of binding reporter, loss-of-signal activity can be used to understand changes in the binding as they relate to the gene SLC6A3. Furthermore, this assay endpoint can be referred to as a primary readout, because the performed assay has only produced 1 assay endpoint. To generalize the intended target to other relatable targets, this assay endpoint is annotated to the transporter intended target family, where the subfamily is neurotransmitter transporter.
Binding assays used specific radioligands (tritiated, iodinated) with non-radioactive competitive displacement ligands in agonist or antagonist protocols (as indicated) and various reference compounds and inhibitors to titrate specific binding to receptors and transporters. Most enzyme assays (CYPs, kinases, phosphatases, proteases, HDACs) used recombinant protein and specific substrates (fluorescence mostly, some colorimetric and radioactive) and inhibitors, followed by a biochemical separation of substrate and product. All assays for the biochemical HTS were initially run in duplicate at a single concentration (10 uM for CYP450 assays and 25 uM for all others). […] Each assay was run with positive and negative controls, and concurrent controls on every plate. The follow-up (secondary) screen tested active chemical-pairs in concentration series, as well as a few additional assays not tested in the primary screen, some selected negative inactives, and several cases re-run in the concentration series for confirmatory purposes.

Sequence of human Dopamine Transporter (DAT), SLC6A3 (gene 6531) (Q01959 whole entry, looked up): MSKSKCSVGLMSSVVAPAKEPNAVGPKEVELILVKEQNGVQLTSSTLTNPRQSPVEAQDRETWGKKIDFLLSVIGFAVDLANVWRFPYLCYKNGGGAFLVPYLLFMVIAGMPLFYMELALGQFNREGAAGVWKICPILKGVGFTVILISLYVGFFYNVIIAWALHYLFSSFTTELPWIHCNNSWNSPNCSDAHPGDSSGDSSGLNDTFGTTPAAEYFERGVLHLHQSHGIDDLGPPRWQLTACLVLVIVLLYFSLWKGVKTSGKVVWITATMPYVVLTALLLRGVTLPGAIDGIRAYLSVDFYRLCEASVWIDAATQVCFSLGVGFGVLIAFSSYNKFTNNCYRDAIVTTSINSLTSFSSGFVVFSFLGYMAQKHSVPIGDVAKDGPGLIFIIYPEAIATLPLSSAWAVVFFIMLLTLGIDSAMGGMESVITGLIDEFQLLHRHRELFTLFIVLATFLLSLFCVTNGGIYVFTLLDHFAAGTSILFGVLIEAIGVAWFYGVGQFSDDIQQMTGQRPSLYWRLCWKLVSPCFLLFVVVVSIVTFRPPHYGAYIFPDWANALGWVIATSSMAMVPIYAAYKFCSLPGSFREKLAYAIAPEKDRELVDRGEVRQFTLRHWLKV

Row | SMILES | outcome | AC50
1 | CCCCC(CC)C(=O)OCCOCCOCCOC(=O)C(CC)CCCC (stereo not given) | inactive | 
2 | O=C(NO)C1(NS(=O)(=O)c2ccc(Oc3ccc(F)cc3)cc2)CCOCC1 |  | 8.77 µM (active)
3 | OC(CCl)CCl | inactive | 
4 | CC(C)c1nnc2ccc(-c3ocnc3-c3cc(F)ccc3F)cn12 | inactive | 
5 | c1ccc(C(O[C@@H]2CCCN(CCc3ccc4c(c3)OCO4)C2)c2ccccc2)cc1 |  | 0.063 µM (active)
6 | C=CCc1cc(S(=O)(=O)c2ccc(O)c(CC=C)c2)ccc1O |  | 7.48 µM (active)
7 | Cc1nccn1-c1ccc(Sc2cccc(C3(C(N)=O)CCOCC3)c2)cc1 |  | 6.99 µM (active)
8 | CCn1nc(C)c2c1C(=O)NCC(c1ccc(O)cc1)=N2 | inactive | 
9 | OCCOCCOCCO |  | 6.63 µM (active)
10 | COc1cc(C(C)C)c2c(c1)S(=O)(=O)N(COc1cc(=O)n3cccc(OCCN4CCCCC4)c3n1)C2=O |  | 2.87 µM (active)
11 | CC[C@H](C)C(=O)O[C@H]1C[C@H](O)C=C2C=C[C@H](C)[C@H](CC[C@@H](O)C[C@@H](O)CC(=O)O)[C@H]21 | inactive | 
12 | CCCOc1ccc(S(=O)(=O)N2CCN(CC)CC2)cc1-c1nc2c(CC)n(Cc3ccccn3)nc2c(=O)[nH]1 |  | 25 µM (active)
13 | OCc1ccccc1 | inactive | 
14 | CCN(CC)C(=S)SSC(=S)N(CC)CC |  | 10.4 µM (active)
15 | CCCCCCCCCC | inactive | 
